Records with an inconclusive call do not appear. Where a call stands in place of a potency, no number is given. Unmarked numbers belong to inactive results. Calls of active or inactive are those of the source. Unless noted, calls follow the shape of the dose curve; as a rule, active = well fitted curve in the direction sought with a large enough effect in the repeat runs; inconclusive = weak or mixed curves; inactive = no such curve, though single readings can be large; an effect the other way counts as inactive or inconclusive.
What was measured:
[1] = molecular target: Nuclear receptor ROR-gamma (Homo sapiens) (UniProt P51449); test: qHTS assay to identify small molecule antagonists of the retinoid-related orphan receptor gamma (ROR-gamma) signaling pathway (AID 1159521; also: nearly all actives have a fitted effect of over 50% in size; also: potency is read from the fitted curve at half-maximal effect;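 as to activity change, negative = inhibition: CHO cells with doxycycline inducible ROR-gamma driving an RORE luciferase reporter; top concentration of the series differs between compounds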)
Outline: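 Readout: ONE-Glo luciferase luminescence, 30 min at room temperature. System: Tet-on RORγ CHO, RORE-LUC. Sequence: compound 2 h, doxycycline 1 uM final, 16 h at 37 C.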

[2] = molecular target: Retinoic acid receptor RXR-alpha (Homo sapiens) (UniProt P19793); test: qHTS assay to identify small molecule agonists of the RXR signaling pathway (AID 1159527; calls by dose curve; also: nearly all actives have a fitted effect of over 35% in size; also: potency is read from the fitted curve at half-maximal effect)
Chain of Retinoic acid receptor RXR-alpha (Homo sapiens) (P19793 whole entry, looked up): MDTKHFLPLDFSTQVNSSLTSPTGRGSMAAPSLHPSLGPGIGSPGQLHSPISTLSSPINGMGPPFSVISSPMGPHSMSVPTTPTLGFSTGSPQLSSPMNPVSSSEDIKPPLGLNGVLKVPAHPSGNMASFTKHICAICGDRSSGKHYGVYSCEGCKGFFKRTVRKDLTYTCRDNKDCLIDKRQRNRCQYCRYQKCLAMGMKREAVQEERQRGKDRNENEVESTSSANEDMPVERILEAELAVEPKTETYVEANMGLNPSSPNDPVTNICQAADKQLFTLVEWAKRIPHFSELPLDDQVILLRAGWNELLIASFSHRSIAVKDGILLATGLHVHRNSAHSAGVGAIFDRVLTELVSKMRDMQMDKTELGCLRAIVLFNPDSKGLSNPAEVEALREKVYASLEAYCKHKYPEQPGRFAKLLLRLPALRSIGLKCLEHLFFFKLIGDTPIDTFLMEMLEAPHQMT
Outline: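 Reporter activation is measured as beta-lactamase activity via FRET substrate cleavage (emission 460/530 nm) in HEK 293T cells expressing an RXR-alpha-driven bla construct, following 16 hr compound exposure at 37 C.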

[3] = qHTS assay to identify small molecule antagonists of the retinoid acid receptor (RAR) signaling pathway - cell viability counter screen (AID 1159551); also: nearly all actives have a fitted effect of over 35% in size
Outline: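 Following overnight attachment, C3RL4 reporter cells received DMSO-dissolved compounds and then retinol (1 uM final). Six hours later at 37 C, ATP content was measured by CellTiter-Glo luminescence.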

[4] = qHTS assay to identify small molecule agonists of the AP-1 signaling pathway - cell viability counter screen (AID 1159525; calls by dose curve; also: nearly all actives have a fitted effect of over 55% in size; also: potency is read from the fitted curve at half-maximal effect)
Outline: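 AP-1-bla ME-180 cells in Opti-MEM with 0.5% dialyzed FBS, compound exposure 5 h at 37 C in 15-point titration. Viability read in the same wells as ATP content by CellTiter-Glo luminescence, normalised to tetra-n-octylammonium bromide and DMSO controls.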

[5] = qHTS assay to identify small molecule agonists of the AP-1 signaling pathway (AID 1159526; calls by dose curve)
[6] = qHTS assay to identify small molecule antagonists of the estrogen related receptor (ERR) signaling pathway from Tox21 library - cell viability counter screen (AID 1224834); also: nearly all actives have a fitted effect of over 30% in size; also: potency is read from the fitted curve at half-maximal effect
Outline: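 Viability readout (CellTiter-Fluor fluorescence, 30 min at 37 C) multiplexed with the ERR assay; cells treated 17.5 h at 37 C with compounds delivered in DMSO.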

[7] = molecular target: Luciferin 4-monooxygenase (Photinus pyralis) (UniProt P08659); test: qHTS assay to identify small molecule inhibitors of firefly luciferase (AID 1224835); also: nearly all actives have a fitted effect of over 25% in size; also: potency is read from the fitted curve at half-maximal effect; as to activity change, negative = inhibition: series mostly up to about 120 µM
Chain of Luciferin 4-monooxygenase (Photinus pyralis) (P08659 whole entry, looked up): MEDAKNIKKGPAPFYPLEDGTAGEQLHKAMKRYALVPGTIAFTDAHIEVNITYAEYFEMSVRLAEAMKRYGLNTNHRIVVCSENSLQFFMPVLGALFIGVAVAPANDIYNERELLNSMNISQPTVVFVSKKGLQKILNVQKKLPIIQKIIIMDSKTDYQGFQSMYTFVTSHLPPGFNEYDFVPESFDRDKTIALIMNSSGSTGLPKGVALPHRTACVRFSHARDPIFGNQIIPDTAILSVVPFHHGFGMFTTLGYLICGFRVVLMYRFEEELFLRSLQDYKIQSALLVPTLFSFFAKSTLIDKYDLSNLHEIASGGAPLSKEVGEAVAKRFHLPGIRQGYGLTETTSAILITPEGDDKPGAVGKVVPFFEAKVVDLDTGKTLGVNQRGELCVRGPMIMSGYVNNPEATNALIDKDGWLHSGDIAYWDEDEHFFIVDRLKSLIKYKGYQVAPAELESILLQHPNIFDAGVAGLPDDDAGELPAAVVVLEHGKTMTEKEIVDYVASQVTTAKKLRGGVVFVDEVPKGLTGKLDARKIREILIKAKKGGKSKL
Outline: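 Biochemical qHTS: compounds run as interplate titrations against purified firefly enzyme, with D-luciferin and ATP each at its KM concentration. Light output recorded by CCD imaging.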

[8] = qHTS assay to identify small molecule agonists of the constitutive androstane receptor (CAR) signaling pathway - cell viability counter screen (AID 1224836); also: series mostly up to about 92 µM; nearly all actives have a fitted effect of over 45% in size
Outline: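 Fluorescence from CellTiter-Fluor indicates live cells after 23 h exposure. The human hepatoma line expresses hCAR and a CYP2B6-2.2kb reporter. Incubation medium contains 0.75 uM PK11195 (final).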

[9] = qHTS assay to identify small molecule antagonists of the retinoic acid receptor (RAR) signaling pathway (AID 1159552; also: nearly all actives have a fitted effect of over 50% in size)
Outline: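 Overnight-plated C3RL4 reporter cells get compound, then retinol to 1 uM final; plates sit 6 hr at 37 C, 5% CO2. A luciferase reagent is added and light output recorded after 30 min at room temperature.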

[10] = qHTS assay to identify small molecule agonists of the retinoic acid receptor (RAR) signaling pathway (AID 1159553); also: potency is read from the fitted curve at half-maximal effect
Outline: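 Cell line C3RL4, RARE luciferase reporter. Treatment: compounds in DMSO, 6 hr, 37 C, 5% CO2, after overnight plating. Detection: luminescence, 30 min RT after reagent.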

[11] = qHTS assay to identify small molecule antagonists of the estrogen related receptor (ERR) signaling pathway - cell viability counter screen (AID 1224818);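 also: series mostly up to about 46 µM; viability measured after 17.5 h of compound exposure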
Outline: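 Here, ERR cells are plated at 2,000 cells per well, allowed 6 h to attach, and treated with compounds in DMSO for 17.5 h at 37 C. CellTiter-Fluor is then added and fluorescence read after 30 min.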

[12] = qHTS assay to identify small molecule antagonists of the estrogen related receptor (ERR) signaling pathway (AID 1224819;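 also: luminescence from an ERR-driven luciferase reporter measured with One-Glo reagent; series mostly up to about 46 µM; nearly all actives have a fitted effect of over 50% in size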)
Outline: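 LOPAC library screened for antagonism as reduced One-Glo luminescence in ERR reporter cells (2,000/well). Compounds were added after 6 h pre-incubation and left 18 h at 37C; reading followed a 30 min room-temperature reagent step.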

[13] = system: estrogen-related receptor alpha (ERRalpha) with PGC-1alpha coactivator, human; test: qHTS assay to identify small molecule antagonists of the estrogen related receptor signaling pathway with the pleiotropic PPARgamma coactivator (PGC) (AID 1224821; calls by dose curve;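 also: series mostly up to about 46 µM; lower luminescence signal means antagonism of PGC/ERR signalling; nearly all actives have a fitted effect of over 50% in size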)
Outline: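 Cells engineered for PGC/ERR signalling (line from NTP) were plated 6 h at 37 C/5% CO2, then exposed to DMSO-dissolved compound for 18 h at 37 C. Luciferase activity was read by One-Glo luminescence after 30 min at room temperature.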

[14] = qHTS assay to identify small molecule antagonists of the estrogen related receptor signaling pathway with the pleiotropic PPARgamma coactivator (PGC) cell viability counter screen (AID 1224822;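 also: series mostly up to about 46 µM; viability read after 17.5 h compound exposure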)
Outline: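 qHTS format, DMSO compound stocks pin-transferred onto PGC/ERR cells 6 h after plating; 17.5 h exposure at 37 C, then CellTiter-Fluor fluorescence.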

[15] = qHTS assay to identify small molecule agonists of the estrogen related receptor signaling pathway with the pleiotropic PPARgamma coactivator (PGC) (AID 1224823)
Outline: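 PGC/ERR reporter cells were seeded, rested 6 h at 37 C/5% CO2, then exposed to compounds in DMSO by pin transfer for 18 h at 37 C. Luciferase activity was read as luminescence after One-Glo reagent and 30 min at room temperature.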

[16] = qHTS assay to identify small molecule antagonists of the constitutive androstane receptor (CAR) signaling pathway - cell viability counter screen (AID 1224837); also: series mostly up to about 92 µM; nearly all actives have a fitted effect of over 45% in size
Outline: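 Fluorescence from CellTiter-Fluor served as the viability signal. Human hepatoma HepG2 cells stably bearing hCAR and CYP2B6-2.2kb received compound plus CITCO (50 nM final) for 23 hr.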

[17] = qHTS assay to identify small molecule agonists of the RXR signaling pathway - cell viability counter screen (AID 1159529); also: nearly all actives have a fitted effect of over 50% in size; also: potency is read from the fitted curve at half-maximal effect; as to activity change, negative = cytotoxicity: series mostly up to about 77 µM
Outline: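 Tox21 10K compounds were tested for cytotoxicity against GeneBLAzer RXR-alpha HEK 293T cells grown in 2% charcoal-stripped FBS. Exposure lasted 16 hr at 37 C, 5% CO2; viability read by CellTiter-Glo luminescence.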

[18] = qHTS assay to identify small molecule antagonists of the vitamin D receptor (VDR) signaling pathway - cell viability counter screen (AID 743225)
Outline: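 Cytotoxicity toward the VDR-bla HEK 293T line was scored by ATP-based CellTiter-Glo luminescence, read in the wells already used for the beta-lactamase readout after 16 h compound treatment under 3 nM 1-alpha,25-dihydroxyvitamin D3 stimulation.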

## Oc1cccc2c(O)cccc12
[1]
  Potency: 68.6 µM (active)
[2]
  Potency: inactive
[3]
  Potency: inactive

## O=C(O)CN(CCCN(CC(=O)O)CC(=O)O)CC(=O)O
[1]
  activity change, negative = inhibition: -18.7% [at 19 µM]
[4]
  viability change, negative = cytotoxic: -3.53% [at 15.8 µM]
[5]
  activation: 3.51% [at 15.8 µM]
[2]
  activation: 0.262% [at 15.8 µM]
[3]
  activity change, negative = cytotoxicity: 0.537% [at 19 µM]
[6]
  viability change, negative = cytotoxic: 11.6% [at 19 µM]
[7]
  activity change, negative = inhibition: 0.284% [at 23.6 µM]
[8]
  viability change, negative = cytotoxic: -21.6% [at 19 µM]

## CCCOC(=O)c1ccc(O)cc1
[1]
  Potency: inactive
[4]
  Potency: inactive
[5]
  Potency: inactive
[9]
  Potency: inactive
[10]
  Potency: 54.5 µM (active)
[11]
  Potency: inactive
[12]
  Potency: inactive
[13]
  Potency: inactive
[14]
  Potency: inactive
[15]
  Potency: inactive
[7]
  Potency: 89.4 µM (active)
[8]
  Potency: inactive
[16]
  Potency: inactive

## O=C(NCc1ncc(C(F)(F)F)cc1Cl)c1c(Cl)cccc1Cl
[1]
  Potency: 12.2 µM (active)
[4]
  Potency: inactive
[5]
  Potency: inactive
[3]
  Potency: inactive
[7]
  Potency: inactive
[8]
  Potency: inactive
[16]
  Potency: inactive

## CC(c1cc(C(C)(C)C)cc(C(C)(C)C)c1O)c1cc(C(C)(C)C)cc(C(C)(C)C)c1O
[1]
  Potency: 19.3 µM (active)
[4]
  Potency: inactive
[5]
  Potency: inactive
[2]
  Potency: 3.47 µM (active)
[3]
  Potency: inactive
[6]
  Potency: inactive
[7]
  Potency: inactive
[8]
  Potency: inactive
[16]
  Potency: inactive

## C=COCCCC
[1]
  Potency: inactive
[4]
  Potency: inactive
[5]
  Potency: inactive
[17]
  Potency: inactive
[3]
  Potency: inactive
[9]
  Potency: inactive
[6]
  Potency: inactive
[7]
  Potency: inactive
[8]
  Potency: inactive
[16]
  Potency: inactive

## N#Cc1ccc(C/C(=N/NC(=O)Nc2ccc(OC(F)(F)F)cc2)c2cccc(C(F)(F)F)c2)cc1
[1]
  Potency: inactive
[4]
  Potency: inactive
[3]
  Potency: inactive
[6]
  Potency: inactive
[7]
  Potency: inactive
[8]
  Potency: inactive
[16]
  Potency: inactive

## CCCCCc1ccc(O)cc1
[1]
  Potency: inactive
[3]
  Potency: inactive
[9]
  Potency: inactive
[6]
  Potency: inactive
[7]
  Potency: 56.4 µM (active)
[8]
  Potency: inactive
[16]
  Potency: inactive

## CCCCCCCCOC(=O)c1cc(O)c(O)c(O)c1
[18]
  Potency: 27.5 µM (active)
[1]
  Potency: 1.93 µM (active)
[4]
  Potency: 54.9 µM (active)
[17]
  Potency: 43.6 µM (active)
[9]
  Potency: inactive
[6]
  Potency: 24.3 µM (active)
[7]
  Potency: inactive
[16]
  Potency: inactive

## C=CC(=O)OCCOC1C2CCC1C1CC=CC12 (stereo not given)
[1]
  activity change, negative = inhibition: 0.993% [at 19 µM]
[4]
  viability change, negative = cytotoxic: -20.2% [at 15.8 µM]
[5]
  activation: -3.6% [at 15.8 µM]
[3]
  activity change, negative = cytotoxicity: -0.0183% [at 19 µM]
[6]
  viability change, negative = cytotoxic: -4.69% [at 19 µM]
[7]
  activity change, negative = inhibition: -9.04% [at 23.6 µM]
[8]
  viability change, negative = cytotoxic: -2.57% [at 19 µM]
[16]
  activity change, negative = cytotoxicity: -0.771% [at 19 µM]

From PubChem BioAssay (Tox21)
